From PubChem BioAssay (NCATS)
Records with an inconclusive call do not appear. Entries that show only a call come without a potency. Activity calls are given as the source filed them. The call rests on the fitted dose curve; in most records, active means well fitted curve in the direction sought with a large enough effect; inconclusive means small, poorly fitted or top-dose-only effect, or another doubt; inactive means no such curve, though single readings can be large; an effect the other way counts as inactive or inconclusive.

What was measured:
[1] = qHTS to identify inhibitors of the type 1 interferon - major histocompatibility complex class I in skeletal muscle: primary screen against the NCATS LOPAC collection (AID 1347405);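 further: lytic HiBiT luminescence reporting HLA-B protein level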
Method in brief: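 Immortalized human C25cl48 myoblasts with HiBiT knocked into endogenous HLA-B*08:01 were stimulated with 4.0 ng/ml IFN-beta and given compounds in a 7-point, 1:4.3 titration from 46 uM final; after 24 hrs, lytic HiBiT luminescence was read.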

[2] = qHTS for inhibitors of adenylyl cyclases using a fission yeast platform: a pilot screen against the NCATS LOPAC library (AID 1347410)
Method in brief: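 Read-out: fbp1-GFP fluorescence by laser scanning cytometry (488 nm laser), a gain of signal when AC/cAMP-PKA signalling is inhibited. Strain CHP2027 expressing AC9, GNAS and PDE4D2; compounds at up to 57 µM; 18 h, 30C.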

[3] = qHTS to identify inhibitors of the type 1 interferon - major histocompatibility complex class I in skeletal muscle: primary screen against the NCATS Mechanism Interrogation Plate v5.0 (MIPE) Libary (AID 1347411); further: nearly all actives have a fitted effect of over 65% in size
Method in brief: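 Immortalized human C25cl48 myoblasts with HiBit knocked into endogenous HLA-B*08:01 were stimulated with 4.0 ng/ml IFN-beta and exposed to compounds (11-point 1:3 titration, top 46 uM final) for 24 hrs at 37 C; HiBiT lytic luminescence measured.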

[4] = Validation qHTS assay for inhibitors of Activation Induced Cytidine Deaminase (AID): UDG Counterscreen signal (AID 1347427)
Method in brief: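 Counterscreen read of UDG activity (2 U/mL, 4/3x) in the FRET deamination format with AID (1 uM, 4/3x), DJC20/DJC23 substrates (250 nM, 4x), 4 h at room temperature. NaOH stop, fluorescence at 560 ex/665 em.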

[5] = biological target: Single-stranded DNA cytosine deaminase (Homo sapiens) (UniProt Q9GZX7); test: Validation qHTS assay for inhibitors of Activation Induced Cytidine Deaminase (AID): AID signal (AID 1347429)
Single-stranded DNA cytosine deaminase (Homo sapiens), sequence (Q9GZX7 whole entry, looked up): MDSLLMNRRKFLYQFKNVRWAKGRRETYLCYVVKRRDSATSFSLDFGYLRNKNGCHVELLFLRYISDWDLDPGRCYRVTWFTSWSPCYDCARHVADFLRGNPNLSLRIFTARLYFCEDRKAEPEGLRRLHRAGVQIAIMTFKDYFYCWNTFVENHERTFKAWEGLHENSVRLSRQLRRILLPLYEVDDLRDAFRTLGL
Method in brief: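 AID and UDG were combined and compounds added at final up to 114 uM, then DJC20/DJC23 FRET substrate was added for 4 hr at room temperature. NaOH was then added for 30 min before fluorescence was read at 540/590 nm.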

[6] = Primary qHTS for inhibitors of La Crosse Virus (LACV) - induced cell death in SH-SY5Y cells (AID 1508616);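 further: top concentration of the series differs between compounds; higher means more rescue of cells from virus-induced death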
Method in brief: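 Luminescent ATP readout (ATPLite 1step, 5 min room temperature) measured rescue from LACV-induced death after 6 days of infection at 0.01 MOI; normalized to infected DMSO wells and uninfected DMSO wells.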

[7] = qHTS to identify inhibitors of the type 1 interferon - major histocompatibility complex class I in skeletal muscle: primary screen against the NCATS Pharmaceutical Collection (AID 1347407);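 further: luminescence of HiBiT knocked into endogenous HLA-B as interferon-induced MHC class I level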; further: potency means the concentration at half of the fitted maximal effect
Method in brief: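 HLA-B HiBiT myoblasts, dexamethasone-free growth medium + 4 ng/ml IFN-b; compounds pinned 1 h after seeding, […] from 46 uM; 24 h, 37 C, 5% CO2; lytic HiBiT detection, 10 min RT, luminescence.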

[8] = biological target: Protein phosphatase 1D (Homo sapiens) (UniProt O15297); test: RapidFire Mass Spectrometry qHTS Assay for Modulators of WT P53-Induced Phosphatase 1 (WIP1) (AID 1347424);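 further: amount of dephosphorylated VEPPL-S-QETFS peptide product formed by WIP1; series mostly up to about 63 µM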
Protein phosphatase 1D (Homo sapiens), sequence (O15297 whole entry, looked up): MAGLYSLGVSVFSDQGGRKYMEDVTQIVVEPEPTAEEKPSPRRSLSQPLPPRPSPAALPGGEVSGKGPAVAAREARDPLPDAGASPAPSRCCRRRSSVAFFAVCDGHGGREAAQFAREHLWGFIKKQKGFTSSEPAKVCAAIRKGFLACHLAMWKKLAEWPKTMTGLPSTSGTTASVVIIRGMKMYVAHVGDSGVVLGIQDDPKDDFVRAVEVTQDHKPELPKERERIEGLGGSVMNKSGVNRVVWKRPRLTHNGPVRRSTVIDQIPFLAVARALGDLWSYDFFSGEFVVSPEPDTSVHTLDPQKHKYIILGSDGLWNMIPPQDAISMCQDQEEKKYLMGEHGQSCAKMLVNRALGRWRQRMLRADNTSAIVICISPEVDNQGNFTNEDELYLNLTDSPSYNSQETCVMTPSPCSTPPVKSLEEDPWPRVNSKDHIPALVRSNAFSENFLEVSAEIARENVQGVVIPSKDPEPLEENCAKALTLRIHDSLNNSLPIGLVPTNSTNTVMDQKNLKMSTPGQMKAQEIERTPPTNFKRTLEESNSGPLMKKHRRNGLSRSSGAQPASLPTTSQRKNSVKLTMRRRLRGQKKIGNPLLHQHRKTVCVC
Method in brief: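 10 nM WIP1 + cpd, 1 h RT; + 2 uM VEPPL-pS-QETFS, 5 min RT; stop 0.5% formic acid; labelled product standard 1 uM; RapidFire MS. Buffer 50 mM Tris pH 7.5, 30 mM MgCl2, 1 mM TCEP.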

[9] = biological target: Protein phosphatase 1D (Homo sapiens) (UniProt O15297); test: Rhodamine-PBP qHTS Assay for Modulators of WT P53-Induced Phosphatase 1 (WIP1) (AID 1347425)
Method in brief: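 5 nM WIP1 + 10 uM Rh-PBP, 50 mM Tris pH 7.5, 30 mM MgCl2, 1 mM TCEP, 0.1 mM EGTA, BSA; cpds pinned, 1 hr RT; + 10 uM phosphopeptide; fluorescence 1-min reads x 11 min; delta = f1 - f0.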

CCCCS(=N)(=O)CCC(N)C(=O)O (centres undefined)
outcome [1]: inactive
outcome [2]: inactive
Potency [3]: inactive
outcome [4]: inactive
outcome [5]: inactive
Potency [6]: inactive

NCCCC(O)(P(=O)(O)O)P(=O)(O)O
Potency [7]: inactive
Potency [3]: inactive
outcome [8]: inactive
outcome [9]: inactive

COc1c(N2CCNC(C)C2)c(F)cc2c(=O)c(C(=O)O)cn(C3CC3)c12 (centres undefined)
Potency [7]: inactive
outcome [8]: inactive
outcome [9]: inactive

COc1ccccc1OCC(O)COC(N)=O (centres undefined)
Potency [7]: inactive
outcome [8]: inactive
outcome [9]: inactive

NNC(=O)c1ccncc1
Potency [7]: inactive
outcome [8]: inactive
outcome [9]: inactive

COc1ccc(-c2ccc3cc(C(=O)O)ccc3c2)cc1C12CC3CC(CC(C3)C1)C2
Potency [7]: inactive
Potency [3]: inactive
outcome [9]: inactive

Nc1nc(N)nc(-c2cc(Cl)ccc2Cl)n1
Potency [7]: inactive
Potency [3]: inactive
outcome [8]: inactive
outcome [9]: inactive
Potency [6]: inactive

COCCCOc1cc(C[C@@H](C[C@H](N)[C@@H](O)C[C@H](C(=O)NCC(C)(C)C(N)=O)C(C)C)C(C)C)ccc1OC
Potency [7]: inactive
outcome [8]: inactive
outcome [9]: inactive

Nc1nc(=S)c2[nH]cnc2[nH]1
Potency [7]: inactive
Potency [3]: inactive
outcome [8]: inactive
outcome [9]: inactive
Potency [6]: inactive

CN(C)CCc1c[nH]c2ccc(C[C@H]3COC(=O)N3)cc12
Potency [7]: inactive
outcome [8]: inactive
outcome [9]: inactive

COc1cc2c(Nc3ccc(Br)cc3F)ncnc2cc1OCC1CCN(C)CC1
Potency [7]: inactive
outcome [8]: inactive
outcome [9]: inactive

CNC(=O)c1cc(Oc2ccc(NC(=O)Nc3ccc(Cl)c(C(F)(F)F)c3)cc2)ccn1
Potency [7]: inactive
outcome [8]: inactive
outcome [9]: inactive
Potency [6]: inactive

S=P(N1CC1)(N1CC1)N1CC1
Potency [7]: inactive
outcome [8]: inactive

Cn1nnc2c(C(N)=O)ncn2c1=O
Potency [7]: inactive
Potency [3]: inactive
outcome [8]: inactive
outcome [9]: inactive
Potency [6]: inactive

COC(c1ccccc1)(c1ccccc1)[C@H](Oc1nc(C)cc(C)n1)C(=O)O
Potency [7]: inactive
outcome [8]: inactive
outcome [9]: inactive

CC(C)OC(=O)C(C(=O)OC(C)C)=C1SC=CS1
Potency [7]: inactive
outcome [8]: inactive
outcome [9]: inactive

Nc1[nH]c(=O)ncc1F
Potency [7]: inactive
Potency [3]: inactive
outcome [8]: inactive
outcome [9]: inactive
Potency [6]: inactive

NC(=O)c1cccnc1
Potency [7]: inactive
Potency [3]: inactive
outcome [8]: inactive
outcome [9]: inactive
Potency [6]: inactive

Cc1cccc(N(C)C(=S)Oc2ccc3ccccc3c2)c1
Potency [7]: inactive
outcome [8]: inactive
outcome [9]: inactive

CCCN[C@H]1CCc2nc(N)sc2C1
Potency [7]: inactive
Potency [3]: inactive
outcome [8]: inactive
outcome [9]: inactive
Potency [6]: inactive

COc1cc(NS(=O)(=O)c2ccc(N)cc2)nc(OC)n1
Potency [7]: inactive
outcome [8]: inactive
outcome [9]: inactive

CC(C)(C)C(=O)OCOP(=O)(COCCn1cnc2c(N)ncnc21)OCOC(=O)C(C)(C)C
Potency [7]: inactive
outcome [8]: inactive
outcome [9]: inactive

COc1ccc2cc3[n+](cc2c1OC)CCc1cc2c(cc1-3)OCO2
Potency [7]: inactive
outcome [8]: inactive
outcome [9]: inactive
Potency [6]: inactive

COc1ncnc(NS(=O)(=O)c2ccc(N)cc2)c1OC
Potency [7]: inactive
outcome [8]: inactive
outcome [9]: inactive

CCN[C@H]1C[C@H](C)S(=O)(=O)c2sc(S(N)(=O)=O)cc21
Potency [7]: inactive
Potency [3]: inactive
outcome [8]: inactive
outcome [9]: inactive
Potency [6]: inactive

Cc1nnc(NS(=O)(=O)c2ccc(N)cc2)s1
Potency [7]: inactive
Potency [3]: inactive
outcome [8]: inactive
outcome [9]: inactive
Potency [6]: inactive

CCOc1cc(N)c(Cl)cc1C(=O)NCC1CN(Cc2ccc(F)cc2)CCO1 (centres undefined)
Potency [7]: inactive
Potency [3]: inactive
outcome [8]: inactive
outcome [9]: inactive
Potency [6]: inactive

O=c1cc(O)c(Cl)c[nH]1
Potency [7]: inactive
Potency [3]: inactive
outcome [8]: inactive
outcome [9]: inactive
Potency [6]: inactive

COc1cnc(NS(=O)(=O)c2ccc(N)cc2)nc1
Potency [7]: inactive
outcome [8]: inactive
outcome [9]: inactive

CN(CCOc1ccc(CC2SC(=O)NC2=O)cc1)c1ccccn1 (centres undefined)
Potency [7]: inactive
Potency [3]: inactive
outcome [8]: inactive
outcome [9]: inactive
Potency [6]: inactive

O=NN(CCCl)C(=O)NC1CCCCC1
Potency [7]: inactive
Potency [3]: inactive
outcome [9]: inactive
Potency [6]: inactive

O=C(O)c1cc(=O)[nH]c(=O)[nH]1
Potency [7]: inactive
outcome [8]: inactive
outcome [9]: inactive

Cc1ccnc2c1NC(=O)c1cccnc1N2C1CC1
Potency [7]: inactive
outcome [8]: inactive
outcome [9]: inactive

CN(C)CCc1c[nH]c2ccc(CS(=O)(=O)N3CCCC3)cc12
Potency [7]: inactive
outcome [8]: inactive
outcome [9]: inactive

COc1ccc(C(=O)CC(=O)c2ccc(C(C)(C)C)cc2)cc1
Potency [7]: inactive
Potency [3]: inactive
outcome [8]: inactive
outcome [9]: inactive
Potency [6]: inactive

CC1=NN(c2ccccc2)C(=O)C1
Potency [7]: inactive
outcome [8]: inactive
outcome [9]: inactive

C[C@@H](NCCCc1cccc(C(F)(F)F)c1)c1cccc2ccccc12
Potency [7]: 26.4 µM (active)
outcome [8]: inactive
outcome [9]: inactive

CNS(=O)(=O)Cc1ccc2[nH]cc(CCN(C)C)c2c1
Potency [7]: inactive
outcome [8]: inactive
outcome [9]: inactive

CN1CCCC(n2nc(Cc3ccc(Cl)cc3)c3ccccc3c2=O)CC1 (centres undefined)
Potency [7]: inactive
outcome [8]: inactive
outcome [9]: inactive

CN1CCN(c2c(F)cc3c(=O)c(C(=O)O)cn4c3c2OCN4C)CC1
Potency [7]: inactive
outcome [8]: inactive
outcome [9]: inactive
Potency [6]: inactive

CC(=O)[C@H]1CC[C@H]2[C@@H]3CC=C4C[C@@H](O)CC[C@]4(C)[C@H]3CC[C@]12C
Potency [7]: inactive
outcome [8]: inactive
outcome [9]: inactive
Potency [6]: inactive

Cc1onc(-c2ccccc2Cl)c1C(=O)N[C@@H]1C(=O)N2[C@@H]1SC(C)(C)[C@@H]2C(=O)O
Potency [7]: inactive
outcome [8]: inactive
outcome [9]: inactive
Potency [6]: inactive
